Data as given in PubChem BioAssay (Tox21).
Where “and” joins values, the source holds several entries; their conditions need not be identical. Identical values can stand only once. Results filed as inconclusive are left out. Calls of active or inactive are those of the source. Unless noted, calls follow the shape of the dose curve; as a rule, active = well fitted curve in the direction sought with a large enough effect in the repeat runs; inconclusive = weak or mixed curves; inactive = no such curve, though single readings can be large; an effect the other way counts as inactive or inconclusive.

Columns and labels:
[1] = qHTS assay to identify small molecule antagonists of the vitamin D receptor (VDR) signaling pathway - cell viability counter screen (AID 743225); also: nearly all actives have a fitted effect of over 50% in size; as to viability change, negative = cytotoxic: % is scaled to controls: 0 for no effect and ±100 for the full control effect
How it was run: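 VDR-bla HEK 293T cells, 4 h pre-incubation at 37C, then compound plus 1-alpha,25-dihydroxyvitamin D3 (3 nM final) for 16 h. After the beta-lactamase FRET read, CellTiter-Glo was added to the same wells; luminescence after 30 min at room temperature.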

[2] = qHTS assay to identify small molecule agonists of the NFkB signaling pathway - cell viability counter screen (AID 1159515; calls by dose curve; also: nearly all actives have a fitted effect of over 55% in size; as to activity, negative = cytotoxic: series mostly up to about 61 µM; % is scaled to controls: 0 for no effect and ±100 for the full control effect)
How it was run: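 Parallel cytotoxicity counter screen in ME-180 cells carrying an NFkB-response-element beta-lactamase reporter, 2,000 cells/well. Compound exposure lasted 5 hr at 37 C, 5% CO2. Cell viability was quantified by CellTiter-Glo luminescence.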

[3] = qHTS assay to identify small molecule agonists of the endoplasmic reticulum stress response signaling pathway (AID 1159516; active = well fitted activation curve with a large enough effect in the signal ratio in the repeat runs, not every such curve was filed as active; the % refers to the signal ratio; as to activation: % is scaled to controls: 0 for no effect and ±100 for the full control effect)
How it was run: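 Using a HeLa line with an ESRE-driven beta-lactamase gene, agonist activity was measured by FRET substrate fluorescence (460 and 530 nm emission) after cells were treated with compounds for 5 hr at 37 C and 5% CO2.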

[4] = qHTS assay to identify small molecule antagonists of the retinoid-related orphan receptor gamma (ROR-gamma) signaling pathway - cell viability counter screen (AID 1159520); also: nearly all actives have a fitted effect of over 50% in size; as to activity, negative = cytotoxicity: % is scaled to controls: 0 for no effect and ±100 for the full control effect
How it was run: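 Cytotoxicity was read from cellular ATP (CellTiter-Glo luminescence) after 16 hr at 37 C with 1 uM doxycycline induction. The inducer was added 2 hr after compound transfer to Tet-on ROR gamma CHO cells.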

[5] = qHTS assay to identify small molecule agonists of the AP-1 signaling pathway - cell viability counter screen (AID 1159525; calls by dose curve; also: nearly all actives have a fitted effect of over 55% in size)
How it was run: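 Intracellular ATP by Cell Titer Glo luminescence (30 min, RT) in the same ME-180 AP-1-bla wells after the 5 h compound exposure at 37 °C. Normalised to tetra n-octyl ammonium bromide and DMSO controls.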

[6] = qHTS assay to identify small molecule agonists of the AP-1 signaling pathway (AID 1159526; calls by dose curve)
[7] = target: Retinoic acid receptor RXR-alpha (Homo sapiens) (UniProt P19793); assay: qHTS assay to identify small molecule agonists of the RXR signaling pathway (AID 1159527; calls by dose curve; also: nearly all actives have a fitted effect of over 35% in size)
How it was run: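 GeneBLAzer RXR-alpha-UAS-bla HEK 293T cells in medium with 2% charcoal-stripped FBS, pre-incubated 5 hr at 37 C, then exposed to compounds 16 hr. Beta-lactamase reporter read by FRET substrate, 2 hr room temperature, 460/530 nm emission.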

[8] = qHTS assay to identify small molecule agonists of the RXR signaling pathway - cell viability counter screen (AID 1159529); also: nearly all actives have a fitted effect of over 50% in size
How it was run: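 RXR-alpha-UAS-bla HEK 293T cells in medium with 2% charcoal-stripped FBS were preincubated 5 hr, then exposed to compounds for 16 hr at 37 C. Viability was read as CellTiter-Glo luminescence after 30 min at room temperature.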

[9] = target: Nuclear receptor ROR-gamma (Homo sapiens) (UniProt P51449); assay: qHTS assay to identify small molecule antagonists of the retinoid-related orphan receptor gamma (ROR-gamma) signaling pathway (AID 1159521; also: nearly all actives have a fitted effect of over 50% in size)
How it was run: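 Tet-on RORγ CHO cells carrying a ROR response element–luciferase reporter were pretreated with compounds for 2 h, then induced with 1 uM (final) doxycycline hyclate for 16 h at 37 C. Antagonism was read as decreased ONE-Glo luminescence.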
Potency is read from the fitted curve at half-maximal effect.

Chain of Retinoic acid receptor RXR-alpha (Homo sapiens) (P19793 whole entry, looked up): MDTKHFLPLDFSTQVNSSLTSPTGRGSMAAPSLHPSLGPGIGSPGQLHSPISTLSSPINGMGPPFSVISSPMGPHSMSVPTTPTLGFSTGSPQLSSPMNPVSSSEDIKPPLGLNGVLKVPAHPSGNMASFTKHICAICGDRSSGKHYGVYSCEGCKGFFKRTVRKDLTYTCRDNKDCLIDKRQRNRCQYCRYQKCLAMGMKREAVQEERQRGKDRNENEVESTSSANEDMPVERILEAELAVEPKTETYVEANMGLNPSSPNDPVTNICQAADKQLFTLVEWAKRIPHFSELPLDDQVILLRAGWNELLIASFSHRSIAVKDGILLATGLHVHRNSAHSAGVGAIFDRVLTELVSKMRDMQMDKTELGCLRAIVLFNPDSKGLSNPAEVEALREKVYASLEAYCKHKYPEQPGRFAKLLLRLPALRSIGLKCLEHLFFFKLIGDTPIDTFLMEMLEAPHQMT

Cc1cccc2cccnc12
inactive: Potency [1] | Potency [2] | Potency [3] | Potency [4] | Potency [5] | Potency [6] | Potency [7] | Potency [8]

Nc1ccc(Oc2ccc(Cl)cc2)cc1
inactive: Potency [1] | Potency [2] | Potency [3] | Potency [4] | Potency [9] | Potency [6] | Potency [8]

O=C1CCc2cc(OCCCCc3nnnn3C3CCCCC3)ccc2N1
inactive: Potency [1] | Potency [2] | Potency [3] | Potency [4] | Potency [9] | Potency [5] | Potency [6] | Potency [8]

O=S(=O)(O)c1ccc(Nc2nc(Nc3ccc(/C=C/c4ccc(Nc5nc(Nc6ccc(S(=O)(=O)O)cc6)nc(N(CCO)CCO)n5)cc4S(=O)(=O)O)c(S(=O)(=O)O)c3)nc(N(CCO)CCO)n2)cc1
active: Potency [3] 37.1 µM | Potency [7] 26.3 µM
inactive: Potency [1] | Potency [2] | Potency [4] | Potency [9] | Potency [5] | Potency [8]

CC/C=C\CCCCCO
inactive: Potency [1] | Potency [2] | Potency [3] | Potency [4] | Potency [5] | Potency [6] | Potency [8]

CN(C)C(=O)COC(=O)Cc1ccc(OC(=O)c2ccc(N=C(N)N)cc2)cc1
inactive: Potency [1] | Potency [2] | Potency [3] | Potency [4] | Potency [5] | Potency [6] | Potency [7] | Potency [8]

Cc1c2ccccc2c(C)c2c1ccc1ccccc12
active: Potency [1] 43.2 µM and 19.5 µM | Potency [2] 12.2 µM | Potency [3] 43.2 µM | Potency [4] 60.5 µM and 27.3 µM | Potency [9] 24.1 µM and 21.7 µM | Potency [8] 19.3 µM and 19.5 µM
inactive: Potency [5]

CN1CCC[C@@H]1CCO[C@](C)(c1ccccc1)c1ccc(Cl)cc1
active: Potency [2] 21.3 µM | Potency [8] 8.49 µM
inactive: Potency [3] | Potency [4] | Potency [5]

CC1(C)CC(O)CC(C)(C)N1
inactive: Potency [1] | Potency [2] | Potency [3] | Potency [4] | Potency [9] | Potency [6] | Potency [7] | Potency [8]

CCCCNS(=O)(=O)c1ccc(C)cc1
inactive: Potency [1] | Potency [2] | Potency [3] | Potency [4] | Potency [9] | Potency [6] | Potency [7] | Potency [8]

C=CCn1c(=O)n(CC=C)c(=O)n(CC=C)c1=O
inactive: Potency [1] | Potency [2] | Potency [3] | Potency [4] | Potency [9] | Potency [5] | Potency [6] | Potency [8]

CN1CCN2c3ccccc3Cc3ccccc3C2C1 (stereo not drawn)
inactive: Potency [1] | Potency [2] | Potency [3] | Potency [4] | Potency [9] | Potency [5] | Potency [7] | Potency [8]

O=C(O)c1cccc(C(F)(F)F)c1
inactive: Potency [1] | Potency [2] | Potency [3] | Potency [4] | Potency [5] | Potency [6] | Potency [8]

O=C(O)CN(CCN(CC(=O)O)CC(=O)O)CC(=O)O
inactive: viability change, negative = cytotoxic [1] 4.84% [at 3.11 µM] | activity, negative = cytotoxic [2] -2.83% [at 3.12 µM] | activation [3] -1.14% [at 3.11 µM] | activity, negative = cytotoxicity [4] -1.43% [at 3.27 µM] | viability change, negative = cytotoxic [5] -2.04% [at 2.72 µM] | activation [7] -6.85% [at 2.71 µM] | activity change, negative = cytotoxicity [8] -6.94% [at 2.72 µM]

CN(C)Cc1cc(C(C)(C)C)c(O)c(C(C)(C)C)c1
active: Potency [7] 11 µM
inactive: Potency [2] | Potency [3] | Potency [4] | Potency [5] | Potency [6]

c1cnccn1
inactive: Potency [1] | Potency [2] | Potency [3] | Potency [4] | Potency [5] | Potency [6] | Potency [7] | Potency [8]

COc1cc(/C=C/c2ccccc2)oc(=O)c1
inactive: Potency [1] | Potency [2] | Potency [3] | Potency [4] | Potency [9] | Potency [5] | Potency [6] | Potency [8]

c1ccsc1
inactive: Potency [1] | Potency [2] | Potency [3] | Potency [4] | Potency [9] | Potency [5] | Potency [6] | Potency [8]

Cc1ccc(O)c(N)c1
active: Potency [6] 55 µM
inactive: Potency [1] | Potency [2] | Potency [3] | Potency [4] | Potency [9] | Potency [5] | Potency [8]

CCC(C)[O-].CCC(C)[O-].CCOC(=O)/C=C(/C)[O-].[Al+3]
inactive: Potency [1] | Potency [2] | Potency [3] | Potency [4] | Potency [5] | Potency [6] | Potency [8]

O=C(O)[C@H](O)[C@@H](O)[C@H](O[C@@H]1O[C@H](CO)[C@H](O)[C@H](O)[C@H]1O)[C@H](O)CO
inactive: Potency [1] | Potency [2] | Potency [3] | Potency [4] | Potency [9] | Potency [6] | Potency [7] | Potency [8]

O=C(O)c1cc(O)c2ccccc2c1O
inactive: Potency [3]
active: Potency [2] 21.9 µM | Potency [4] 17.2 µM | Potency [9] 13.7 µM | Potency [5] 4.9 µM | Potency [8] 30.9 µM

CCC(CC)C(C)CCOC(C)=O (stereo not drawn)
inactive: Potency [1] | Potency [2] | Potency [3] | Potency [4] | Potency [5] | Potency [6] | Potency [7] | Potency [8]

CC[N+](CC)(CC)CCOC(=O)C(C1CCCC1)C1CCCC1
inactive: Potency [1] | Potency [2] | Potency [3] | Potency [4] | Potency [5] | Potency [6] | Potency [7] | Potency [8]

CCCC(=O)OCOC(=O)C1=C(C)NC(C)=C(C(=O)OC)C1c1cccc(Cl)c1Cl (stereo not drawn)
inactive: Potency [1] | Potency [2] | Potency [3] | Potency [4] | Potency [9] | Potency [6] | Potency [7] | Potency [8]

Cc1nc2n(c(=O)c1CCN1CCC(c3noc4cc(F)ccc34)CC1)CCCC2
inactive: Potency [2] | Potency [3] | Potency [4] | Potency [5] | Potency [6] | Potency [7]
